# Data: paper PMC11006913
# Experiments:
# Assay in all cases: PBM; 200 nM protein, PBS
# Details in all cases: dsDNA, one strand shown
# [1] = target: CRX (Homo sapiens, UniProt O43186 26-111)
# [2] = target: CRX (Homo sapiens, UniProt O43186 26-111, E42D)
# [3] = target: PITX2 (Homo sapiens, UniProt Q99697 72-157)
# [4] = target: CRX (Homo sapiens, UniProt O43186 26-111, R41L)
# [5] = target: VAX1 (Homo sapiens, UniProt Q5SQQ9 86-172)
# [6] = target: VAX1 (Homo sapiens, UniProt Q5SQQ9 86-172, T142I)
# [7] = target: VAX1 (Homo sapiens, UniProt Q5SQQ9 86-172, K157R)
# Chain of VAX1 (Homo sapiens, UniProt Q5SQQ9 86-172, K157R) (Q5SQQ9 86-172 K157R): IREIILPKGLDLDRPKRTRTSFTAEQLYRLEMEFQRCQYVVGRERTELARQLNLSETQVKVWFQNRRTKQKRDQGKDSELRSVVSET
# Chain of CRX (Homo sapiens, UniProt O43186 26-111, R41L) (O43186 26-111 R41L): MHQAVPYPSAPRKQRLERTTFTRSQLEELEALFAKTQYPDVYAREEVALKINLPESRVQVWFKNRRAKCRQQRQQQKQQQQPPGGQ
# Chain of CRX (Homo sapiens, UniProt O43186 26-111, E42D) (O43186 26-111 E42D): as the sequence (O43186 26-111 R41L) above, with L16R, E17D counted along it
# Chain of CRX (Homo sapiens, UniProt O43186 26-111) (O43186 26-111): as the sequence (O43186 26-111 R41L) above, with L16R counted along it
# Chain of VAX1 (Homo sapiens, UniProt Q5SQQ9 86-172) (Q5SQQ9 86-172): as the sequence (Q5SQQ9 86-172 K157R) above, with R72K counted along it
# Chain of VAX1 (Homo sapiens, UniProt Q5SQQ9 86-172, T142I) (Q5SQQ9 86-172 T142I): as the sequence (Q5SQQ9 86-172 K157R) above, with T57I, R72K counted along it
Sequence,binding signal [1],binding signal [2],binding signal [3],binding signal [4],binding signal [5],binding signal [6],binding signal [7]
TGGATTAA,"13.4 upbm affinity estimate (log intensity, higher = more binding, comparable within an allelic series)","13.5 upbm affinity estimate (log intensity, higher = more binding, comparable within an allelic series)","13.3 upbm affinity estimate (log intensity, higher = more binding, comparable within an allelic series)","13.2 upbm affinity estimate (log intensity, higher = more binding, comparable within an allelic series)",–,–,–
GGAGATTA,"13.2 upbm affinity estimate (log intensity, higher = more binding, comparable within an allelic series)","13.2 upbm affinity estimate (log intensity, higher = more binding, comparable within an allelic series)","12.9 upbm affinity estimate (log intensity, higher = more binding, comparable within an allelic series)","13.1 upbm affinity estimate (log intensity, higher = more binding, comparable within an allelic series)",–,–,–
GGGATTAA,"13.7 upbm affinity estimate (log intensity, higher = more binding, comparable within an allelic series)","13.8 upbm affinity estimate (log intensity, higher = more binding, comparable within an allelic series)","13.6 upbm affinity estimate (log intensity, higher = more binding, comparable within an allelic series)","13.7 upbm affinity estimate (log intensity, higher = more binding, comparable within an allelic series)",–,–,–
AGATTATC,"13.2 upbm affinity estimate (log intensity, higher = more binding, comparable within an allelic series)","13.1 upbm affinity estimate (log intensity, higher = more binding, comparable within an allelic series)","12.5 upbm affinity estimate (log intensity, higher = more binding, comparable within an allelic series)","13.2 upbm affinity estimate (log intensity, higher = more binding, comparable within an allelic series)",–,–,–
GAGATTAA,"13.1 upbm affinity estimate (log intensity, higher = more binding, comparable within an allelic series)","13.1 upbm affinity estimate (log intensity, higher = more binding, comparable within an allelic series)","12.8 upbm affinity estimate (log intensity, higher = more binding, comparable within an allelic series)","12.8 upbm affinity estimate (log intensity, higher = more binding, comparable within an allelic series)",–,–,–
ATAATCCC,"13.5 upbm affinity estimate (log intensity, higher = more binding, comparable within an allelic series)","13.7 upbm affinity estimate (log intensity, higher = more binding, comparable within an allelic series)","13.2 upbm affinity estimate (log intensity, higher = more binding, comparable within an allelic series)","13.7 upbm affinity estimate (log intensity, higher = more binding, comparable within an allelic series)",–,–,–
TAATCTCA,"12.7 upbm affinity estimate (log intensity, higher = more binding, comparable within an allelic series)","12.7 upbm affinity estimate (log intensity, higher = more binding, comparable within an allelic series)","12.4 upbm affinity estimate (log intensity, higher = more binding, comparable within an allelic series)","12.4 upbm affinity estimate (log intensity, higher = more binding, comparable within an allelic series)",–,–,–
AGAGATTA,"13.1 upbm affinity estimate (log intensity, higher = more binding, comparable within an allelic series)","13.1 upbm affinity estimate (log intensity, higher = more binding, comparable within an allelic series)","12.7 upbm affinity estimate (log intensity, higher = more binding, comparable within an allelic series)","13 upbm affinity estimate (log intensity, higher = more binding, comparable within an allelic series)",–,–,–
CGTAATCC,"13.2 upbm affinity estimate (log intensity, higher = more binding, comparable within an allelic series)","13.2 upbm affinity estimate (log intensity, higher = more binding, comparable within an allelic series)","13 upbm affinity estimate (log intensity, higher = more binding, comparable within an allelic series)","13.2 upbm affinity estimate (log intensity, higher = more binding, comparable within an allelic series)",–,–,–
CCTAATCC,"13.5 upbm affinity estimate (log intensity, higher = more binding, comparable within an allelic series)","13.6 upbm affinity estimate (log intensity, higher = more binding, comparable within an allelic series)","13.3 upbm affinity estimate (log intensity, higher = more binding, comparable within an allelic series)","13.2 upbm affinity estimate (log intensity, higher = more binding, comparable within an allelic series)",–,–,–
AGATTAAT,"12.9 upbm affinity estimate (log intensity, higher = more binding, comparable within an allelic series)","12.9 upbm affinity estimate (log intensity, higher = more binding, comparable within an allelic series)","12.6 upbm affinity estimate (log intensity, higher = more binding, comparable within an allelic series)","12.5 upbm affinity estimate (log intensity, higher = more binding, comparable within an allelic series)",–,–,–
CCGGATTA,"13.5 upbm affinity estimate (log intensity, higher = more binding, comparable within an allelic series)","13.6 upbm affinity estimate (log intensity, higher = more binding, comparable within an allelic series)","13.1 upbm affinity estimate (log intensity, higher = more binding, comparable within an allelic series)","13.5 upbm affinity estimate (log intensity, higher = more binding, comparable within an allelic series)",–,–,–
CTGGATTA,"13.1 upbm affinity estimate (log intensity, higher = more binding, comparable within an allelic series)","13.1 upbm affinity estimate (log intensity, higher = more binding, comparable within an allelic series)","13 upbm affinity estimate (log intensity, higher = more binding, comparable within an allelic series)","12.9 upbm affinity estimate (log intensity, higher = more binding, comparable within an allelic series)",–,–,–
GATTAAGC,"13.1 upbm affinity estimate (log intensity, higher = more binding, comparable within an allelic series)","13.1 upbm affinity estimate (log intensity, higher = more binding, comparable within an allelic series)","12.7 upbm affinity estimate (log intensity, higher = more binding, comparable within an allelic series)","12.6 upbm affinity estimate (log intensity, higher = more binding, comparable within an allelic series)",–,–,–
GGATTACC,"13.3 upbm affinity estimate (log intensity, higher = more binding, comparable within an allelic series)","13.3 upbm affinity estimate (log intensity, higher = more binding, comparable within an allelic series)","13.1 upbm affinity estimate (log intensity, higher = more binding, comparable within an allelic series)","13.3 upbm affinity estimate (log intensity, higher = more binding, comparable within an allelic series)",–,–,–
CGGATTAA,"13.7 upbm affinity estimate (log intensity, higher = more binding, comparable within an allelic series)","13.8 upbm affinity estimate (log intensity, higher = more binding, comparable within an allelic series)","13.4 upbm affinity estimate (log intensity, higher = more binding, comparable within an allelic series)","13.7 upbm affinity estimate (log intensity, higher = more binding, comparable within an allelic series)",–,–,–
GCTAATCC,"13.4 upbm affinity estimate (log intensity, higher = more binding, comparable within an allelic series)","13.5 upbm affinity estimate (log intensity, higher = more binding, comparable within an allelic series)","13.3 upbm affinity estimate (log intensity, higher = more binding, comparable within an allelic series)","13.4 upbm affinity estimate (log intensity, higher = more binding, comparable within an allelic series)",–,–,–
GACAACCA,"8.34 upbm affinity estimate (log intensity, higher = more binding, comparable within an allelic series)","8.18 upbm affinity estimate (log intensity, higher = more binding, comparable within an allelic series)","7.92 upbm affinity estimate (log intensity, higher = more binding, comparable within an allelic series)","8.21 upbm affinity estimate (log intensity, higher = more binding, comparable within an allelic series)",–,–,–
ACTAATCC,"13.6 upbm affinity estimate (log intensity, higher = more binding, comparable within an allelic series)","13.7 upbm affinity estimate (log intensity, higher = more binding, comparable within an allelic series)","13.4 upbm affinity estimate (log intensity, higher = more binding, comparable within an allelic series)","13.4 upbm affinity estimate (log intensity, higher = more binding, comparable within an allelic series)",–,–,–
TAATCCCA,"13.4 upbm affinity estimate (log intensity, higher = more binding, comparable within an allelic series)","13.4 upbm affinity estimate (log intensity, higher = more binding, comparable within an allelic series)","13.4 upbm affinity estimate (log intensity, higher = more binding, comparable within an allelic series)","13.3 upbm affinity estimate (log intensity, higher = more binding, comparable within an allelic series)",–,–,–
CCGGTGCG,"8.15 upbm affinity estimate (log intensity, higher = more binding, comparable within an allelic series)","8.24 upbm affinity estimate (log intensity, higher = more binding, comparable within an allelic series)",–,"8.27 upbm affinity estimate (log intensity, higher = more binding, comparable within an allelic series)","7.06 upbm affinity estimate (log intensity, higher = more binding, comparable within an allelic series)","7.11 upbm affinity estimate (log intensity, higher = more binding, comparable within an allelic series)","7.12 upbm affinity estimate (log intensity, higher = more binding, comparable within an allelic series)"
AAGGATTA,"13.4 upbm affinity estimate (log intensity, higher = more binding, comparable within an allelic series)","13.4 upbm affinity estimate (log intensity, higher = more binding, comparable within an allelic series)","13.2 upbm affinity estimate (log intensity, higher = more binding, comparable within an allelic series)","13.4 upbm affinity estimate (log intensity, higher = more binding, comparable within an allelic series)",–,–,–
GGATTAGA,"13.3 upbm affinity estimate (log intensity, higher = more binding, comparable within an allelic series)","13.2 upbm affinity estimate (log intensity, higher = more binding, comparable within an allelic series)","13.1 upbm affinity estimate (log intensity, higher = more binding, comparable within an allelic series)","13.1 upbm affinity estimate (log intensity, higher = more binding, comparable within an allelic series)",–,–,–
GGGGATTA,"13.7 upbm affinity estimate (log intensity, higher = more binding, comparable within an allelic series)","13.8 upbm affinity estimate (log intensity, higher = more binding, comparable within an allelic series)","13.5 upbm affinity estimate (log intensity, higher = more binding, comparable within an allelic series)","13.8 upbm affinity estimate (log intensity, higher = more binding, comparable within an allelic series)",–,–,–
AGTAATCC,"13.2 upbm affinity estimate (log intensity, higher = more binding, comparable within an allelic series)","13.1 upbm affinity estimate (log intensity, higher = more binding, comparable within an allelic series)","13.1 upbm affinity estimate (log intensity, higher = more binding, comparable within an allelic series)","13 upbm affinity estimate (log intensity, higher = more binding, comparable within an allelic series)",–,–,–
GAAGATTA,"12.8 upbm affinity estimate (log intensity, higher = more binding, comparable within an allelic series)","12.8 upbm affinity estimate (log intensity, higher = more binding, comparable within an allelic series)","12.4 upbm affinity estimate (log intensity, higher = more binding, comparable within an allelic series)","12.5 upbm affinity estimate (log intensity, higher = more binding, comparable within an allelic series)",–,–,–
